The text below walks through data of PubChem BioAssay.

Assay [1] can be described thus: Wnt pathway potentiators raising nuclear beta-catenin – imaging, WNT3A-conditioned medium, mouse C2C12, NPC library, primary screen (AID 1117326; in the data active = nuclear beta-catenin stimulation mostly above about 4.2%, no sharp cut-off; inactive = mostly below about 10%). The settings on record: stronger effect = higher value.
The nature of assay [2]: stimulators of insulin release from INS-1E, primary screen, cell-based, 5 mM glucose, NPC library (AID 1117329;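 active = compound raises insulin release from rat beta cells at 5 mM glucose, no numeric limit stated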). The settings on record: rat INS-1E insulin secretion, at 10 µM, stronger effect = higher value.
A short description of assay [3]: growth inhibition of GSK3B-pretreated HCT116 cells – cell-based, CellTiter-Glo, 0.2 to 20 µM (AID 1117336;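 active = compounds lowering colon cancer cell viability after pretreatment blocking the GSK3B kinase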). The settings on record: HCT116 viability after GSK3B inhibitor, at 20 µM, stronger effect = higher value.
A short description of assay [4]: inhibition of endothelial tube formation, primary screen, imaging, VEGF stimulated, CD31 staining, tube area, NPC library (AID 1117340;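 active = compound that reduces growth-factor-driven endothelial tube area in a mixed cell culture, no cutoff stated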). The settings on record: VEGF-stimulated ADSC/ECFC co-culture, at 10 µM, stronger effect = higher value.
A short description of assay [5]: GLP1 release stimulators, primary, NCI-H716, NPC library (AID 1117341;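 active = compound raises GLP1 secretion from the human gut endocrine cells, with no numeric limit stated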). The settings on record: NCI-H716 cells, at 10 µM, stronger effect = higher value.
A short description of assay [6]: HCT116 colon cancer cell growth inhibition, primary screen, CellTiter-Glo luminescence, NPC library (AID 1117342;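 active = compounds that lower survival of HCT116 colon cancer cells in the luminescence readout, no numeric limit stated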). The settings on record: at 20 µM (top of the series). (In general: In ATP-based viability assays light output follows the ATP content of the culture.)
Assay [7] in a line: reduced SW480 viability measured with CellTiter-Glo, NPC library, primary (AID 1117343;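 active = compounds that lower viability of the colon cancer cells in the luminescence readout, with no numeric limit stated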). The settings on record: CellTiter-Glo luminescence; at 20 µM (top of the series).
A short description of assay [8]: NPC library primary testing for decreased DLD-1 cell viability via CellTiter-Glo (AID 1117346;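 active = compounds that lower survival of DLD-1 colon cancer cells in the luminescence readout, no cutoff given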). The settings on record: DLD-1 viability, CellTiter-Glo luminescence; at 20 µM (top of the series).
Assay [9] addresses 6-phosphogluconate dehydrogenase, decarboxylating (Homo sapiens) (UniProt P52209). Nature of the assay: inhibition of human phosphogluconate dehydrogenase – biochemical, recombinant enzyme, NADPH absorbance, primary screen (AID 1159550;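 active = at least 20% inhibition of 6-phosphogluconate dehydrogenase activity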). The settings on record: recombinant 6PGD, NADPH absorbance 341 nm; at 10 µM; stronger effect = higher value.
Assay [10] can be described thus: EMT-state selective cytotoxicity in co-culture – imaging, PC-3E GFP, TEM4-18 mCherry, primary screen (AID 1345086;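 active = compounds killing one labelled cell type while sparing the other, by normalised counts and ratio limits, not self-fluorescent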;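 as to all read-outs here: cells exposed to compound for 72 h before imaging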;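 as to red/green cell ratio (normalised): normalised mesenchymal count divided by normalised epithelial count so high means epithelial killing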). The settings on record: PC-3E GFP / TEM4-18 mCherry co-culture, imaging cell counts, at 1 µM; for red/green cell ratio (normalised): actives lie on both sides.
Assay [11] has as its system Aerobactin synthetase IucA (Klebsiella pneumoniae hvKP1). The assay is described as follows: IucA enzyme inhibition, primary screen, biochemical, Spectrum library (AID 1346200; call rule not given here;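 also: 100% = wells without compound and 0% = wells lacking enzyme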). The settings on record: malachite green pyrophosphate, A620, at 8 µM, stronger effect = lower value.
The nature of assay [12]: MELAS cybrid and Rieske KO viability enhancers – cell-based, MELAS cybrids, Rieske KO mouse fibroblasts, CellTiter-Glo, primary screen (AID 1508586;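 active = mean z-score across replicates of 1.96 or higher in either the MELAS or the Rieske mutant cell line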;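 also: z relative to plate mean and SD of compound and empty wells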). The settings on record: low glucose.
In assay [13] the target is NAD(+) hydrolase SARM1 (Homo sapiens) (UniProt Q6SZW1). The assay is described as follows: blocking NAD cleavage by SARM1 SAM-TIR – cell lysate, NAD-Glo luminescence (AID 1508614;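 active = compound whose remaining NAD level is above about 45 nM, limit read from the data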;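 also: higher remaining NAD means stronger inhibition of SARM1 NADase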). The settings on record: SAM-TIR HEK293T lysate NADase, at 1 µM, stronger effect = higher value.
Chain of NAD(+) hydrolase SARM1 (Homo sapiens) (Q6SZW1 whole entry, looked up, the tested form may be a part): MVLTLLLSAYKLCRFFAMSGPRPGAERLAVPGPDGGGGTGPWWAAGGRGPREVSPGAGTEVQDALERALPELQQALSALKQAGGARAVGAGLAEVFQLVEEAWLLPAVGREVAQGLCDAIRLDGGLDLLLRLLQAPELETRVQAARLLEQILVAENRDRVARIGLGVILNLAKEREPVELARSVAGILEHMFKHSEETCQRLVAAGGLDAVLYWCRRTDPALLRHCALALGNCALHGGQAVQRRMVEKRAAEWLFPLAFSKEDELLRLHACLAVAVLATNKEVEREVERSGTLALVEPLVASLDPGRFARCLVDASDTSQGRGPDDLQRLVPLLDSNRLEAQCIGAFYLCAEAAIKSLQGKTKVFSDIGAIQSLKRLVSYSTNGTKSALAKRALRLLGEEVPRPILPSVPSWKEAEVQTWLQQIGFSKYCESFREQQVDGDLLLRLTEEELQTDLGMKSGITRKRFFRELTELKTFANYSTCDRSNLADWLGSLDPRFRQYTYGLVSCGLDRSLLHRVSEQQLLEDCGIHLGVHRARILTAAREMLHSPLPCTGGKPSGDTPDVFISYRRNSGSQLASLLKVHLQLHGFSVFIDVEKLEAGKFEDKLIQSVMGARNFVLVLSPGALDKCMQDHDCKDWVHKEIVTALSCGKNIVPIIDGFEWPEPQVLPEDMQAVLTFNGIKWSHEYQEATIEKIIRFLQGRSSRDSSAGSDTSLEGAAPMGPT
Assay [14] addresses Mitogen-activated protein kinase 7 (Homo sapiens) (UniProt Q13164). Nature of the assay: Gal4-ERK5 driven luciferase induction – cell-based, HTS, primary screen (AID 1508626;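 active = luciferase signal above three times the same-plate solvent-only control wells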;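 also: luciferase driven by Gal4-ERK5 fusion binding five Gal4 sites before minimal TATA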). The settings on record: HeLa Gal4-ERK5 transactivation, 18 h, at 5 µM, stronger effect = higher value.
Assay [15] in a line: galactose survival enhancers in mitochondrial complex I cybrids – cell-based, galactose medium, ATP luminescence, primary screen (AID 1645843).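 Also: positive z means more ATP and so rescue of galactose-driven cybrid death.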 The settings on record: complex I mutant cybrid cells, 72 h, stronger effect = higher value.
A short description of assay [16]: yeast 75Q aggregation reduction – 75Q-TubU reporter (AID 1593). The settings on record: Yeast 75Q polyglutamine aggregation reporter.
Assay [17] can be described thus: blockers of cytochrome c efflux from mitochondria – biochemical, purified mitochondria (AID 1603).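 Also: mouse liver mitochondria challenged with calcium chloride; signal normalized to the plate average as 100%.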 The settings on record: stronger effect = lower value.
Assay [18] can be described thus: polyglutamine aggregate formation blockers (AID 1604). The settings on record: polyglutamine-induced protein aggregation inhibition assay; stronger effect = higher value; tested at 2.5 µM.
Assay [19] can be described thus: P. berghei load reduction in hepatocytes – cell-based, HepG2, luciferase luminescence, HepG2 viability, primary screen (AID 624349; in the data active = parasite load remaining mostly below about 12%, no sharp cut-off; inactive = mostly above about 10%;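 also: 100% = mean of DMSO negative control wells on the same plate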). The settings on record: P. berghei liver stage in HepG2, luciferase luminescence, concentration not given here; parasite load remaining: stronger effect = lower value; viability: measured here: HepG2 viability without parasites.
Setting [20] is: measured here: epithelial PC-3E GFP cell survival.
Setting [21] is: measured here: mesenchymal TEM4-18 mCherry cell survival.
Setting [22] is: MELAS cybrid survival, CellTiter-Glo 48 h, stronger effect = higher value.
The mark [23] stands for this setting: Rieske KO mouse fibroblast survival, CellTiter-Glo 72 h.

What is called inhibition is the relative decrease from the control value, in per cent. As usually defined, the viability is a read-out of living cells in per cent, often relative to untreated cells.

SMILES strings stand for the structures. Several values for one entry are separate records, joined by “and”; a condition that tells them apart may be missing. Equal entries are not always repeated. The source holds several records for some structures; these can differ, active in one and inactive in another. Activity calls are given as the source filed them.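 The calls were made as follows, unless noted: active = z-score of at least 1.8 in each of two replicates, scored against plate mean and spread of sample wells; inactive = the rest.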

Chain of 6-phosphogluconate dehydrogenase, decarboxylating (Homo sapiens) (P52209 whole entry, looked up): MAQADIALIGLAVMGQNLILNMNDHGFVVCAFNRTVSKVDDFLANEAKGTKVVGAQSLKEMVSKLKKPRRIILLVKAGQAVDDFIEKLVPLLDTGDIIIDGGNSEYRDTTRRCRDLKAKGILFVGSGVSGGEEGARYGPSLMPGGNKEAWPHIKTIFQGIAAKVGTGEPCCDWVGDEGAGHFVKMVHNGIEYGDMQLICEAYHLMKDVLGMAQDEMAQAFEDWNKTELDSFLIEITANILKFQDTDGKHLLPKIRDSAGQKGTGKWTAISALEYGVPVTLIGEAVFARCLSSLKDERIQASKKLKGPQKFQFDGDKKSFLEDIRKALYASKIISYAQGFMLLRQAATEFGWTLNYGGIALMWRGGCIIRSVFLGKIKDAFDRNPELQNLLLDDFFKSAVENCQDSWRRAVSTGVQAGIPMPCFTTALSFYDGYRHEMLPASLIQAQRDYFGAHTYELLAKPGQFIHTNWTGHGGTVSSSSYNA
Chain of Mitogen-activated protein kinase 7 (Homo sapiens) (Q13164 whole entry, looked up, the tested form may be a part): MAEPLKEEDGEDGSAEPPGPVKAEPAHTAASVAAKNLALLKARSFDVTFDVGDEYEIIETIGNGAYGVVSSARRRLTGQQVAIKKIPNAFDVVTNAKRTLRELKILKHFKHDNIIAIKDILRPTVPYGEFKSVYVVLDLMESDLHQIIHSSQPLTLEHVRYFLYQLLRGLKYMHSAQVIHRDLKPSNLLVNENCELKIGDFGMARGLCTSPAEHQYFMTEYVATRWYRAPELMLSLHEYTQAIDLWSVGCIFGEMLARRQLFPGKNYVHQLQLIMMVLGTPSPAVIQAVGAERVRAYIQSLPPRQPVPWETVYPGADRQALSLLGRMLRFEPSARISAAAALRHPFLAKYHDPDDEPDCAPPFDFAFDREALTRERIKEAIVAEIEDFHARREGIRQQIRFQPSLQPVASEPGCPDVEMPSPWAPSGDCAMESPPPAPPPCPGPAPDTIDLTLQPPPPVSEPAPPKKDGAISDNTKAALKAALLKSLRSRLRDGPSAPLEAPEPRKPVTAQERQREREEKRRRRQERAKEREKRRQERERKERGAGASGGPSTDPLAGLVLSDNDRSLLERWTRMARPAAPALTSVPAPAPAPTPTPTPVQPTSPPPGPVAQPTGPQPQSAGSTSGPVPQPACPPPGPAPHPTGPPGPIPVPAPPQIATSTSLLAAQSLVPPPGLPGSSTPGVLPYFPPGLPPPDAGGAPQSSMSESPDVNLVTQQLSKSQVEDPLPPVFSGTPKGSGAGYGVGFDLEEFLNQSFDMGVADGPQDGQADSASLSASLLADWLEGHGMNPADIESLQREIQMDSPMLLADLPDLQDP

In the case of `C[N+](C)(C)CCOC(=O)C(O)(c1ccccc1)c1ccccc1`, the nuclear beta-catenin stimulation in assay [1] (at 10 µM) was -1.8% (inactive); in assay [1] (stimulation, at 2 µM) it was -0.5%. In addition, the insulin secretion stimulation in [2] was 1.1% (inactive). The viability decrease in assay [3] is 98.1% (active). The tube area decrease in assay [4] is -29.2% (inactive). The GLP1 secretion stimulation in [5] is -2.6% (inactive). For the same molecule, the inhibition of viability in [6] is 96.5% (active). The viability decrease (inhibition) was 98.8% (active) in [7] and 102% (active) in assay [8].

For `COc1ccc(C(CN(C)C)C2(O)CCCCC2)cc1` (stereo not drawn), the nuclear beta-catenin stimulation in assay [1] (at 10 µM) was 3.1% (inactive); in assay [1] (stimulation, at 2 µM), 1.4%. In addition, in [2], the insulin secretion stimulation is 2.1% (inactive). In addition, the viability decrease in [3] is -40% (inactive). Besides, the tube area decrease in assay [4] is 1.5% (inactive). For the same molecule, the GLP1 secretion stimulation in assay [5] was 4.1% (inactive). Further, in [6], the inhibition of viability was -3.77% (inactive). The viability decrease (inhibition) in [7] is -4% (inactive); in [8] it was -3.8% (inactive). In addition, in assay [9], the inhibition was -0.228% (inactive). Besides, the red/green cell ratio (normalised) in assay [10] (counts scaled to control wells, 1 = unselective) is 1.25 (inactive). Moreover, the normalised cell number came out at 1.01 in assay [10] (setting [20]) and 1.26 in assay [10] (setting [21]). Moreover, the activity remaining in assay [11] is 123% (inactive). The z-score in assay [12] (setting [22]) is 2.81 (active) and 0.624 (inactive) and -0.216 (inactive); in assay [12] (setting [23]), -2.19 and 0.0731 and -0.394; in [15] it was -0.07 (inactive) and 0.705 (inactive) and 0.625 (inactive). Further, the remaining NAD in assay [13] is 10 nM (inactive). Besides, the luciferase signal in assay [14] is 48 AU (inactive).

`CN1C(=O)CCS(=O)(=O)C1c1ccc(Cl)cc1` (stereo not drawn) displayed a score in [16] of 0.89. Also, the cytochrome c release ratio in [17] is 0.72. The molecule also displayed an inhibition of aggregation in assay [18] of 72.7%. In assay [19], the parasite load remaining was 65% (inactive) and 73.4% (inactive). The viability in assay [19] was 112% and 75.6%. In addition, the nuclear beta-catenin stimulation is 0.2% (inactive) in [1] (at 10 µM) and 3.4% in [1] (stimulation, at 2 µM). Besides, the insulin secretion stimulation in assay [2] was 0.4% (inactive). The viability decrease in assay [3] was -22.1% (inactive). Also, the tube area decrease in assay [4] is 3.9% (inactive). The GLP1 secretion stimulation in [5] was 3.4% (inactive). Besides, the inhibition of viability in assay [6] was -1.4% (inactive). For the same molecule, the viability decrease (inhibition) was 2.8% (inactive) in [7] and -11.9% (inactive) in [8]. In addition, the inhibition in assay [9] was -16% (inactive). Besides, the red/green cell ratio (normalised) in assay [10] was 1.12 (inactive). Moreover, the values for the normalised cell number in [10] (setting [20]) and in [10] (setting [21]) were 0.96 and 1.07, respectively. In addition, the activity remaining in assay [11] was 123% (inactive). For the same molecule, the z-score in assay [12] (setting [22]) is -0.135 (inactive) and 0.131 (inactive); in [12] (setting [23]) it was 0.8 and -0.00931; in assay [15], 0.35 (inactive) and 0.81 (inactive). In [13], the remaining NAD is 10 nM (inactive).

For `COC(=O)C1=CCCN(C)C1`, the score in assay [16] is 1.73. Also, the cytochrome c release ratio in assay [17] came to 0.68. The inhibition of aggregation in [18] stood at 81.4%. Also, the nuclear beta-catenin stimulation is 4.2% (inactive) in assay [1] (at 10 µM) and 2.3% in assay [1] (stimulation, at 2 µM). In addition, the insulin secretion stimulation in assay [2] is -0.6% (inactive). Further, the viability decrease in assay [3] is -6.9% (inactive). In [4], the tube area decrease is 25.2% (inactive). The GLP1 secretion stimulation in assay [5] was -0.8% (inactive). In [6], the inhibition of viability is -3.33% (inactive). The viability decrease (inhibition) in [7] is 8.4% (inactive); in assay [8] it was -18.9% (inactive). Besides, the inhibition in assay [9] is -2.35% (inactive). Also, the red/green cell ratio (normalised) in [10] is 1.16 (inactive). The normalised cell number in assay [10] (setting [20]) stood at 0.91; in assay [10] (setting [21]), 1.07. The activity remaining in [11] is 112% (inactive). In addition, the z-score in [12] (setting [22]) is -0.328 (inactive); in assay [12] (setting [23]), 0.482; in assay [15], -0.47 (inactive). Moreover, the remaining NAD in assay [13] was 10 nM (inactive). Moreover, the luciferase signal in assay [14] is 52 AU (inactive).
